For some of these results: Potency and affinity values are given separately.

What all share (design): scale not given: direction of the effect not stated beside the values
The target of assay [1] is Protein translocase subunit SecA (Escherichia coli (strain K12)) (UniProt P10408). Description: Assay to Identify E. coli SecA ATPase Inhibitors. The format is functional. The note with it: 30 µM.
For assay [2], the target named is T1, Ubiquitin-activating enzyme e1, putative (Leishmania donovani (strain BPK282A1)) (UniProt E9BSI1).
T1 sequence (whole entry): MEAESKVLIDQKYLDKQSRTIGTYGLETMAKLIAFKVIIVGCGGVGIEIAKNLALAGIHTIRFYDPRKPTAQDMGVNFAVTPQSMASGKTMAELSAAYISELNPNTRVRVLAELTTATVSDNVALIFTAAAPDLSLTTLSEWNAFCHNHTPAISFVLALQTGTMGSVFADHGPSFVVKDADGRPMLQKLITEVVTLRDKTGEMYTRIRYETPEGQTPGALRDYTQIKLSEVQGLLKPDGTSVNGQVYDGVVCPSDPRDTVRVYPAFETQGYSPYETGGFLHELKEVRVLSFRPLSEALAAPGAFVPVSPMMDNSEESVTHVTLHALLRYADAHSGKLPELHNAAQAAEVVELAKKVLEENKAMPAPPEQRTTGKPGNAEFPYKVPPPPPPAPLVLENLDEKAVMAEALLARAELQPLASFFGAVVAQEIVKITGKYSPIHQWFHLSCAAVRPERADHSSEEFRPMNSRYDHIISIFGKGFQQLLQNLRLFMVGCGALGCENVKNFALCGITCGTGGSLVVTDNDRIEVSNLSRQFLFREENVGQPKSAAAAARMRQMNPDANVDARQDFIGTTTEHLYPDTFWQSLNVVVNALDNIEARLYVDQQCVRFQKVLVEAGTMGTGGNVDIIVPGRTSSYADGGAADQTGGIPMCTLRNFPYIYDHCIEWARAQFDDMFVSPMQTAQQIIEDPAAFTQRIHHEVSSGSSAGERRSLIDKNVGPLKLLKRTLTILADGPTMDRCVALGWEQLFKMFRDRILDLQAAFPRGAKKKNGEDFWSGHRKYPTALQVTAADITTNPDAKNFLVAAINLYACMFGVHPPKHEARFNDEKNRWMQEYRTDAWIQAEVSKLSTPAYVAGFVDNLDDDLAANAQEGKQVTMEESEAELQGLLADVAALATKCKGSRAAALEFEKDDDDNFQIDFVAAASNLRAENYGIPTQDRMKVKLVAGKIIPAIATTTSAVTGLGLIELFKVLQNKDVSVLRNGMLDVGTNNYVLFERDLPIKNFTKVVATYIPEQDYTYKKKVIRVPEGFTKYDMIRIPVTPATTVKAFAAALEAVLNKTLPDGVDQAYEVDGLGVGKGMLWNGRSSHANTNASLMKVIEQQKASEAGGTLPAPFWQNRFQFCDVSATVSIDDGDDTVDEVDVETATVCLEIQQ
Description: Leishmania donovani Ubiquitin Activating Enzyme (LdE1). The format is functional. To be noted: 30 µM.

Assay [3] has as its target AMP-activated protein kinase, AMPK (Homo sapiens) (UniProt P54646+O43741+P54619+Q9UGJ0+Q9Y478+Q13131+Q9UGI9). Description: AMP-dependent Kinase enzyme assay. An in vitro enzyme assay that detects ADP turnover that is directly proportional to AMPK activity. This uses naive AMPK that is activated during the assay with MK-8722. The format is functional. To be noted: 30 µM.

Assay [4] has as its target Sialic acid-binding Ig-like lectin 9 (Homo sapiens) (UniProt Q9Y336). Description: Hs-Siglec9 ALPHAscreen SOP 20170721. The note with it: 10 µM. A general note: In Alpha technology, singlet oxygen from a donor bead excites a nearby acceptor bead.
The subject of a further assay is Trypanosoma cruzi. Description: Trypanosoma cruzi phosphomannomutase and mannose-1-phosphate guanylyltransferase assay. It is filed as functional. To be noted: 10 µM.
Assay [5] deals with T2, Arginase-2, mitochondrial (Homo sapiens) (UniProt P78540).
T2 sequence (whole entry): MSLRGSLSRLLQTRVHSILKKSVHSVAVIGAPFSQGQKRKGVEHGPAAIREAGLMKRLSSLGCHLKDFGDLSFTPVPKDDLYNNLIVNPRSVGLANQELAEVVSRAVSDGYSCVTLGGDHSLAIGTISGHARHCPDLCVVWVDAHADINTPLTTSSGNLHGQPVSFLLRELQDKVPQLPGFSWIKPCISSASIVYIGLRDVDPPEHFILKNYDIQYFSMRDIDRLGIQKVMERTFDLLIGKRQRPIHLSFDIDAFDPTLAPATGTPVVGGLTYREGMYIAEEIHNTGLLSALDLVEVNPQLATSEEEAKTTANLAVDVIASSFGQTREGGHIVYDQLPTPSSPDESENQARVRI
Description: in vitro enzyme assay to detect the production of urea directly proportional to the activity of Arginase II. Further: in the data most compounds retested in dose-response had high values. It is filed as functional. The note with it: 33.3 µM.

The target in assay [6] is T3, Proteasome subunit beta (Trypanosoma cruzi) (UniProt O96673).
T3 sequence (whole entry): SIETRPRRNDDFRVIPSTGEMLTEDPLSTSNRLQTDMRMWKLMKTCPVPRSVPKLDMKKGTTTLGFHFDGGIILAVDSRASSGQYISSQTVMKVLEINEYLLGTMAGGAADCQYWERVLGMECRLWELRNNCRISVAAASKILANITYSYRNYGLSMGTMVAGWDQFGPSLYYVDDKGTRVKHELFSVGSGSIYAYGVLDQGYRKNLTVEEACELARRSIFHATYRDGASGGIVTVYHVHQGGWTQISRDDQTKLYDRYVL
Description: Trypanosoma cruzi proteasome chymotrypsin-like activity (TcProtChymo) assay. Further: in the data most compounds retested in dose-response had high values. It is filed as functional. The note with it: 9.37 µM.

A further assay is filed under the species Homo sapiens. Description: To identify inhibition of the IFN signalling (Jak-Stat) pathway via expression of an eGFP reporter gene under the control of an IFN-stimulated response element (ISRE) containing MxA promoter. It is filed as functional. To be noted: 30 µM. (A reporter such as luciferase makes a cellular process visible.)
For assay [7], the target named is T4, Tyrosyl-tRNA synthetase, putative (Trypanosoma cruzi (strain CL Brener)) (UniProt Q4DSP6).
T4 sequence (whole entry): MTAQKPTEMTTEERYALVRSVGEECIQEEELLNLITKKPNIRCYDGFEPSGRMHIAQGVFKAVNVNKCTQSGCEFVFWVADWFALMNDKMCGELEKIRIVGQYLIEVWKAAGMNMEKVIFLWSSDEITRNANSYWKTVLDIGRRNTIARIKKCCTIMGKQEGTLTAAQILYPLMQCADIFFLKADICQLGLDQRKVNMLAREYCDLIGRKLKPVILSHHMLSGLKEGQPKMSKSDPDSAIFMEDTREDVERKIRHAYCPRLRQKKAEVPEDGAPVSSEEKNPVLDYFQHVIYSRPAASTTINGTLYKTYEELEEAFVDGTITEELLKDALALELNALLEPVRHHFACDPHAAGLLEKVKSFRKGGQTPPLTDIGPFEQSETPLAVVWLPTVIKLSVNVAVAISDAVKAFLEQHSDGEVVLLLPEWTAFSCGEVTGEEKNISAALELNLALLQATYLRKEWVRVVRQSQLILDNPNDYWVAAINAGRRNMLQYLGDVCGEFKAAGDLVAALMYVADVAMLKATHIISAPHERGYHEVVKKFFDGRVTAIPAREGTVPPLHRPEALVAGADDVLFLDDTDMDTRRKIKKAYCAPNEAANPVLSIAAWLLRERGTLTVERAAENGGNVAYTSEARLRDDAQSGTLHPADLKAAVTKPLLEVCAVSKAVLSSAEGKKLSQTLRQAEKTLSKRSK
Description: Trypanosoma cruzi tyrosyl tRNA synthetase (TcYRS) _High Tyrosine SOP. Further: in the data most compounds retested in dose-response had high values. It is filed as functional. To be noted: 30 µM.

Assay [8] concerns the target T4, Tyrosyl-tRNA synthetase, putative (Trypanosoma cruzi (strain CL Brener)). Description: Trypanosoma cruzi tyrosyl tRNA synthetase (TcYRS) SOP. The note with it: 30 µM. The format is functional.
The target of assay [9] is Chromo domain-containing protein 1 (Saccharomyces cerevisiae (strain ATCC 204508 / S288c) (Baker's yeast)) (UniProt P32657). Description: ScCHD-1 Enzyme Inhibition Assay. Further: in the data most compounds retested in dose-response had high values. It is filed as functional. To be noted: 30 µM.
Sequence of Chromo domain-containing protein 1 (Saccharomyces cerevisiae (strain ATCC 204508 / S288c) (Baker's yeast)) (P32657 whole entry, the tested form may be a part): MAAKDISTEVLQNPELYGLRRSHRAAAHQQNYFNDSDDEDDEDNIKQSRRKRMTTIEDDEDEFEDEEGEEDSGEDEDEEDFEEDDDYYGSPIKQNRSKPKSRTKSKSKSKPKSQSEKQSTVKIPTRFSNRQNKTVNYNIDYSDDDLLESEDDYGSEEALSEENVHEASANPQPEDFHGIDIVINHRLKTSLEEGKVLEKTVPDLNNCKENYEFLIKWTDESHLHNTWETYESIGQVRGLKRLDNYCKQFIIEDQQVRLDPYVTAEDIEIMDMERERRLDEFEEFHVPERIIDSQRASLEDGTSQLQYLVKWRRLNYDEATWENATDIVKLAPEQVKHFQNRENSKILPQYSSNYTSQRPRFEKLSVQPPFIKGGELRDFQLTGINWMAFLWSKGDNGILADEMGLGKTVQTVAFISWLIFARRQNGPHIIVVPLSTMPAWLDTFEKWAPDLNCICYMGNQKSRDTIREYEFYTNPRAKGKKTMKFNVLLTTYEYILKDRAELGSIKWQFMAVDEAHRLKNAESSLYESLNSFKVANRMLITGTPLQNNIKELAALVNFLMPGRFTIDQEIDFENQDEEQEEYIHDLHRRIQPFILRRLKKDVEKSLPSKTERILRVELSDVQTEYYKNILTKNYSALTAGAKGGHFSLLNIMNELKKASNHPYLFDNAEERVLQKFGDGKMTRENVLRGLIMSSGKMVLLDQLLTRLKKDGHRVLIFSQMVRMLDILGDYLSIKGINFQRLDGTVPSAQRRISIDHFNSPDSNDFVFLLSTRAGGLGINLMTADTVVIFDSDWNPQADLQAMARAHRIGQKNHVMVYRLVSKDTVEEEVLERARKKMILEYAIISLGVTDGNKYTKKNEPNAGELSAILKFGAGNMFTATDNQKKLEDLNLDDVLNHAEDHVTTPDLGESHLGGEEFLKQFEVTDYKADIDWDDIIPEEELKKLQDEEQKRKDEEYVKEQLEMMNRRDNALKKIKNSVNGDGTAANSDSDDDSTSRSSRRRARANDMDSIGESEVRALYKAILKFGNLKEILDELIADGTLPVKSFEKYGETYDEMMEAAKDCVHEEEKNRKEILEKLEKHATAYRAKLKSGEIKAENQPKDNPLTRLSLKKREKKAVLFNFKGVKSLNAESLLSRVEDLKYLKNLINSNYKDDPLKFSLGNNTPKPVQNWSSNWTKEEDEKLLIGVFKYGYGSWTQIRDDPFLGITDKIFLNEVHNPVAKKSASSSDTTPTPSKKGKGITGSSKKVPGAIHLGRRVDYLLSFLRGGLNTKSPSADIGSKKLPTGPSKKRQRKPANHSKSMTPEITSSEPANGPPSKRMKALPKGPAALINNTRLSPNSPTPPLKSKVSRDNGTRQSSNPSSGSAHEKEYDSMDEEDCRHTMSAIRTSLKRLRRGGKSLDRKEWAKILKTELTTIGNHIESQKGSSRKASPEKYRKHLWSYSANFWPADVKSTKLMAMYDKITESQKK

Sequence of Sialic acid-binding Ig-like lectin 9 (Homo sapiens) (Q9Y336 whole entry): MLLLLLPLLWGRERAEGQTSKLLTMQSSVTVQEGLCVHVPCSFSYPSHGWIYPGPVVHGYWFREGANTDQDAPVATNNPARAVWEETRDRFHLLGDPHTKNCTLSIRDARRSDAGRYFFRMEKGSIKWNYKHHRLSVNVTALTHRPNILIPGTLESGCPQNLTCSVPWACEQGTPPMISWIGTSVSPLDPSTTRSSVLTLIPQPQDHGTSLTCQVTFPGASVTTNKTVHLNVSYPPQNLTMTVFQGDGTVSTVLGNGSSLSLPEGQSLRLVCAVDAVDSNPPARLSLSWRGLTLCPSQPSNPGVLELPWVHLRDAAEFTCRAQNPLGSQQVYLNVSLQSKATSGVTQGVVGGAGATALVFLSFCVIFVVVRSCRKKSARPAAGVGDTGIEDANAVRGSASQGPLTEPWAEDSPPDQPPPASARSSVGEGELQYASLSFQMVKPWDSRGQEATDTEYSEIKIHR
Sequence of Protein translocase subunit SecA (Escherichia coli (strain K12)) (P10408 whole entry): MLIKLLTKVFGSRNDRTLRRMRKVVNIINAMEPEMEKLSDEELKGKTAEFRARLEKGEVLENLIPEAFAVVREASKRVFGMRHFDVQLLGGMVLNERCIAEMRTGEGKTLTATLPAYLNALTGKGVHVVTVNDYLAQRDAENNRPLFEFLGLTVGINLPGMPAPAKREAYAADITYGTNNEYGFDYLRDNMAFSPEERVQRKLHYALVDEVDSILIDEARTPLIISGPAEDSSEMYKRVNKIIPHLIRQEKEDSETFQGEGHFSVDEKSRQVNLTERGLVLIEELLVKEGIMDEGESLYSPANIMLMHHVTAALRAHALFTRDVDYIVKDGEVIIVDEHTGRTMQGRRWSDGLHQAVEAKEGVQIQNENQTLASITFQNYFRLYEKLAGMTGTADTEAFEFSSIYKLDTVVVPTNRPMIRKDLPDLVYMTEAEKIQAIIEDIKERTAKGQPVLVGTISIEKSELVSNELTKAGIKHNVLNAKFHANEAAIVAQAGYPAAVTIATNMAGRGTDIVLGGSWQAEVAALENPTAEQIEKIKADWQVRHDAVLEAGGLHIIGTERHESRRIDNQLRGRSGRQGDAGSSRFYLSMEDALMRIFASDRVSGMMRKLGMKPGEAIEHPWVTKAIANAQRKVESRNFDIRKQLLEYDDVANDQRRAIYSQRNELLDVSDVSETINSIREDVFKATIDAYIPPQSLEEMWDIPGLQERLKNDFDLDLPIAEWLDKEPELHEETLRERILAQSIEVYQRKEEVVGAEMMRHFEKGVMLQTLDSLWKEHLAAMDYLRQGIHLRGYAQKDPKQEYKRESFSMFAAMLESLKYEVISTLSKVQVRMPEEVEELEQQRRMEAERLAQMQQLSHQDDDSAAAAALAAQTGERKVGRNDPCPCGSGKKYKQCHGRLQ

On to `Cc1nocc1C(=O)N1CCc2c(CN(C)C(C)C)n[nH]c2C1`, for which the Percent Effect in assay [1] was 1.54%; in [2], 11%; in [3], -4.98%; in assay [4] it was 8.21%; with Trypanosoma cruzi, 3.77%; in [5], -0.798%. Further, the Percent Effect in assay [6] was 20.3%; in the assay listed under Homo sapiens, 21%; in [7] it was 5.21%; in assay [8], 13.6%; in assay [9], -3.84%.

In the case of `Cc1ccc(-c2ncc(C(=O)NCCNC(=O)C(C)C)s2)c(C)c1`, the Percent Effect in assay [1] is -2.93%; in assay [2] it was 5.41%; in assay [3] it was -5.86%; in assay [4], -1.89%; with Trypanosoma cruzi it was -3.87%; in assay [5], -2%. The Percent Effect in assay [6] is 2.52%; in the assay listed under Homo sapiens it was 15.8%; in assay [7] it was 4.43%; in assay [8], 11.1%; in assay [9] it was -8.7%.

On to `Cc1nn(C)c(C)c1C1CCCN1CCCc1nc2ccccc2o1` (stereo not drawn), for which the Percent Effect in assay [1] was -7.27%; in assay [2] it was 8.11%; in assay [3], -11.9%; in [4], 17.9%; in the assay on Trypanosoma cruzi it was 5.38%; in assay [5] it was -10%. Also, the Percent Effect in assay [6] was 8.47%; in the assay filed under Homo sapiens, 13.8%; in assay [7], 11.3%; in [8], 23.5%; in assay [9] it was -12.9%.

`Cc1occc1C(=O)N1CCOCC2(CCN(Cc3nccs3)C2)C1` (stereo not drawn): the Percent Effect in assay [1] was -0.601%; in assay [2], 2.6%; in assay [3], 0.286%; in assay [4] it was 7.22%; in the assay on Trypanosoma cruzi, -0.688%; in assay [5], 5.52%. Also, the Percent Effect in assay [6] is 9.82%; in the assay listed under Homo sapiens it was -13.2%; in assay [7] it was -3.23%; in assay [8], -6.17%; in [9], 2.92%.

As for `CCn1c(N)nc2cc(C(=O)NCCc3ccccc3C)cnc21`, the Percent Effect in [1] was -2.81%; in assay [2] it was 13.7%; in assay [3] it was 9.51%; in assay [4] it was 3.5%; in the assay on Trypanosoma cruzi, 5.09%; in assay [5] it was 15%. The Percent Effect in assay [6] was 22.7%; in the assay listed under Homo sapiens, 20.2%; in assay [7], 5.38%; in assay [8], 17.5%; in [9], -12.1%.

As for `CN(C)C(=O)[C@@H]1CCO[C@@H]2CCN(CCc3ccccc3)C[C@@H]21`, the Percent Effect was -1.12% in assay [1]; 10.8% in assay [2]; -3.68% in assay [3]; 0.659% in assay [4]; 2.15% in the assay with Trypanosoma cruzi; 38.8% in [5]. In addition, the Percent Effect in assay [6] is 9.21%; in the assay filed under Homo sapiens it was 0.342%; in assay [7] it was -4.95%; in assay [8], 15.8%; in assay [9] it was -6.78%.

`CCC(C)(NCC(=O)Nc1ccccc1)c1nc(C)cs1` (stereo not drawn): the Percent Effect in assay [1] was -2.41%; in [2], 2.7%; in assay [3], -4.26%; in assay [4] it was 30.5%; in the assay on Trypanosoma cruzi, 2.05%; in assay [5] it was 18.6%. For the same molecule, the Percent Effect in assay [6] is -0.772%; in the assay listed under Homo sapiens it was -24.9%; in [7], 1.07%; in [8] it was 6.17%; in assay [9], 2.11%.

On to `COCC1Cn2nnc(-c3cnn(C)c3)c2CN1Cc1ccco1` (stereo not drawn), for which the Percent Effect is -2.03% in assay [1]; 2.7% in [2]; -7.24% in assay [3]; 5.87% in assay [4]; 1.37% in the assay on Trypanosoma cruzi; 23.8% in assay [5]. Further, the Percent Effect in assay [6] is 9.72%; in the assay filed under Homo sapiens it was -17.4%; in [7], 11.9%; in assay [8] it was 15.8%; in assay [9], -5.92%.

These data come from ChEMBL document CHEMBL3988442, “University of Dundee, Small-Polar-MMV Screening Library” (2021).
